Assay outcomes: PubChem BioAssay, The Scripps Research Institute Molecular Screening Center
NCOA1 inh: human NCOA1 inhibition | Q15788 | hit rate 0.12% among 360,000 | inhibition, % at 3.6 µM | HEK293 GAL4-SRC1 luciferase reporter, luminescence | AID 588354;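 active = inhibition above the campaign mean plus 3 SD, with each screening campaign given its own cutoff, cut at about 60% in these data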;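 also: 0% = DMSO treated cells and 100% = gossypol at 36 µM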
NR5A2 inv ag: NR5A2 inverse agonism in reporter assay; hit rate 0.13% among 360,000; AID 602396; HEK293T StAR-luciferase reporter, LRH-1 transfected, 24 h; O00482; inhibition, % at 3.6 µM;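 active = inhibition above the mean inhibition of all tested compounds plus 3 SD, cut at about 73% in these data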;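 also: 0% = DMSO wells and 100% = reporter-only cells lacking LRH-1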
Target sequence (O00482 whole entry, looked up): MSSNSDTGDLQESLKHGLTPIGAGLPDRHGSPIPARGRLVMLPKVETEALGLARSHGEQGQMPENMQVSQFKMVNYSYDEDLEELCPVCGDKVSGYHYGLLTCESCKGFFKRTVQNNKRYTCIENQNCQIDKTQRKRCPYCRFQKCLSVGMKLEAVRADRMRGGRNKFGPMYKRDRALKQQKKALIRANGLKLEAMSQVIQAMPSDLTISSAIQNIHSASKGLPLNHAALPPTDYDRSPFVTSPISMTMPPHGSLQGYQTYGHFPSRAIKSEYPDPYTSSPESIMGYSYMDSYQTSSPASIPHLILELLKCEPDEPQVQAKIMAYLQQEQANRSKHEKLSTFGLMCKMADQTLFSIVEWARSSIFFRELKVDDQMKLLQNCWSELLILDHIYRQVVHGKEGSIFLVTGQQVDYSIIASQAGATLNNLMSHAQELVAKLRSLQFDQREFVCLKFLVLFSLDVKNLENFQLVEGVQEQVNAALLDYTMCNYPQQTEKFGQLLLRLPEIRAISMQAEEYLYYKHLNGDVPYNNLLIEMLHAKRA
NCOA3 inh: inhibits human SRC3 coactivator. Q9Y6Q9. HEK293 GAL4-SRC3 luciferase reporter, luminescence. inhibition, % at 3.6 µM. hit rate 0.17% among 360,000;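 active = inhibition above a per-campaign cutoff, the mean of all compounds plus 3 SD, cut at about 60% in these data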;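 also: 0% = DMSO-treated cells and 100% = gossypol-treated cells at 36 µM; higher means less SRC3-driven luciferase light from the GAL4 reporter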
COUP-TFII inh: NR2F2 (human) inhibition, primary screen | P24468 | HEK293T NGFI-A luciferase reporter, luminescence | inhibition, % at 8.6 µM | hit rate 0.7% among 370,000 | AID 686940;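 active = inhibition above a per-plate cutoff, mean inhibition of test wells between control levels plus 3 SD, cut at about 38% in these data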;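 also: cells cotransfected with COUP-TFII expression vector driving the NGFI-A reporter; 0% = median of COUP-TF2 test wells and 100% = reporter-only cells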
NCOA2 inhibitor: human SRC2 (NCOA2) inhibition; AID 651957; HEK293 GAL4-SRC2 luciferase reporter, luminescence; Q15596; hit rate 0.17% among 370,000; inhibition, % at 9 µM;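 active = inhibition above the mean inhibition of all tested compounds plus 3 SD, set per campaign, cut at about 52% in these data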;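 also: 0% = DMSO treated cells and 100% = cells given Gossypol at 36 µM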
Gal4-VP16 ctr: counter-screen for COUP-TFII antagonists: inhibitors of VP16; shares compounds with COUP-TFII inh; HEK293 Gal4-VP16 luciferase reporter, luminescence; inhibition, % at 8.5 µM; hit rate 25% among 2,500; AID 687007; in the data active = inhibition above about 13%
COUP-TFII conf: COUP-TFII (NR2F2) inhibition, confirmation assay. inhibition, % at 8.5 µM. AID 687008. HEK293 NGFI-A luciferase reporter, luminescence. hit rate 45% among 2,500. shares compounds with COUP-TFII inh;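 active = mean inhibition over three repeats above a set limit taken from the earlier primary screen, cut at about 38% in these data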;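 also: 100% = cells given the luciferase reporter alone without the COUP-TF2 vector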
Active calls of the source: *; . = not tested or not shown. Compounds with a hit are over-represented: about 0.84% of the library has one in this group of screens.

SMILES	NCOA1 inh	NR5A2 inv ag	NCOA3 inh	COUP-TFII inh	NCOA2 inhibitor	Gal4-VP16 ctr	COUP-TFII conf
Cc1ccc(NC(=O)COC(=O)CCc2c[nH]c3ccccc23)cc1	-4	10	13	4	-6	.	.
CC(C)CCCCCCCCCCCCC(=O)NCC(=O)NC1C(O)C(O)C(Nc2ncnc3nc[nH]c23)OC1C(O)CO (centres undefined)	95*	99*	93*	.	.	.	.
CC(C)(C)c1ccc(OCCC(=O)OCC(=O)NC2CCS(=O)(=O)C2)cc1 (centres undefined)	0	10	14	-9	-32	.	.
COC(=O)c1ccc(/C=C2/SC(=S)N(CCCC(=O)Nc3ccccn3)C2=O)cc1	-4	4	13	10	4	.	.
Cc1nc(NCc2ccc(S(N)(=O)=O)cc2)c2c(C)c(C)sc2n1	-6	15	-6	6	1	.	.
Cc1nc2ccccc2cc1OCc1ccc(Cl)cc1	-15	11	-4	50*	-1	-61	29
CSc1nc2c(cc1C#N)CCC2	8	5	6	-5	-9	.	.
O=C(OC12CCCN(C1)/C(=C/c1cccnc1)C2)c1cccc(F)c1 (centres undefined)	.	.	.	33	20	.	.
Cc1ccc(NC(=O)CNc2ccc(Cl)c(Cl)c2)cc1S(=O)(=O)N(C)C	3	5	24	54*	-2	-5	40*
N/C(=N\OC(=O)c1ccc2ccccc2c1)c1ccncc1	-126	-181	-116	-48	-56	.	.
O=C(CCCN1C(=O)/C(=C/c2ccccc2Cl)SC1=S)NNC(=O)c1ccc(Cl)cc1Cl	27	3	34	72*	81*	39*	42*
COc1ccccc1CNc1nc(NCc2ccccc2SC)c2sccc2n1	10	15	14	34	9	.	.
O=C(COC(=O)c1cc(S(=O)(=O)N2CCOCC2)ccc1F)NCc1ccc2c(c1)OCO2	-11	5	-4	47*	44	-8	-8
CCCCn1c2c(c(=N)c3ccccc31)CCC2	-65	-19	21	-8	-11	.	.
COc1ccc(NC(=O)c2cc3c(s2)CCC(C)C3)cc1S(=O)(=O)N1CCOCC1 (centres undefined)	25	23	22	60*	13	-16	28
COc1ccc2ccccc2c1/C=N/NC(=O)c1cccc(Br)c1	7	4	2	7	-4	.	.
Cc1nnc(NC(=O)CSc2nc3ccccc3o2)s1	15	9	11	10	2	.	.
Cc1cc(C(C)(C)C)cc(C)c1C[n+]1ccc2ccccc2c1	44	61	56	66*	1	27*	55*
CC(C)[C@H]1/C(=C/C2CC2)N2C(=O)C[C@H](c3ccccc3)N=C2N1C	.	.	.	-11	.	.	.
CCCCN1CCS(=O)(=O)N(Cc2ccc(Cl)cc2)C(C(=O)OC)C1 (centres undefined)	.	.	.	2	-1	.	.
O=C(OCc1cn(Cc2ccc(C(F)(F)F)cc2)nn1)N1CCOCC1	.	.	.	-8	7	.	.
CN(Cc1ccccc1)C(=O)c1ccc(NC(=O)Cc2cccc(NC(=O)C3CCCN(C(=O)CCc4ccccc4)C3)c2)cc1 (centres undefined)	8	7	3	44*	10	2	23
O=C(OC1CC2CCC(C1)[N+]21CCCC1)C(O)(c1ccccc1)c1ccccc1 (centres undefined)	.	.	.	-15	-3	.	.
CC(C)(C)C(=O)Nc1cc2nn(-c3ccccc3)nc2cc1Cl	82*	83*	81*	87*	73*	72*	101*
Cc1ccc(NC(=O)CCS(=O)(=O)c2ccccc2)cc1C	.	.	.	-41	-44	.	.
SMILES	NCOA1 inh	NR5A2 inv ag	NCOA3 inh	COUP-TFII inh	NCOA2 inhibitor	Gal4-VP16 ctr	COUP-TFII conf
Cc1ccc(NS(=O)(=O)c2cccc(C(=O)NC3CCN(Cc4ccccc4)CC3)c2)cc1	8	19	14	40*	15	3	20
CCOC(=O)[C@@]12CCCC=C1N(CCc1ccc(Cl)cc1)C(=O)[C@H]2CC(=O)N1CCOCC1	.	.	.	35	26	.	.
CCOC(=O)N1CCC(NC(=O)C2CCN(Cc3nc(-c4ccc(CC)cc4)oc3C)CC2)CC1	-3	18	-22	-6	16	.	.
COc1cccc(C(C)(O)c2nc(-c3ccc(S(C)(=O)=O)cc3)cs2)c1 (centres undefined)	10	43	13	40*	9	3	5
O=C(Nc1cccc(Br)c1)c1ccc(Cl)c(S(=O)(=O)N2CCOCC2)c1	17	6	21	59*	31	-6	57*
COC(=O)c1c(C)n(-c2ccc(OC)cc2)c2ccc(O)cc12	21	-1	39	39*	47	-7	8
O=S(=O)(NCC1CCCO1)c1ccc(-c2ccc(S(=O)(=O)NCC3CCCO3)cc2)cc1 (centres undefined)	19	46	33	68*	22	6	64*
COc1ccc(-c2cc(N)n(S(=O)(=O)c3ccc(F)cc3)n2)cc1OC	20	17	5	46*	28	6	31
CC#CC[N+](C)(C)CCCCCCCCCCCC	33	55	34	44*	2	7	27
CCOC(=O)[C@]12CCCC3=C1N(CCC3)C(=O)[C@@H](CC(=O)N1CCC(c3ccccc3)CC1)C2	.	.	.	12	13	.	.
COc1ccc(CNn2c(-c3cccs3)nc3ccccc3c2=O)cc1OC	4	6	-8	38*	35	-9	6
CCCCNC(=O)C1(C)CCCCN1C(=O)c1ccc2c(c1)C(C)(C)CCC2(C)C (centres undefined)	25	25	-12	38*	21	-4	29
O=S(=O)(c1ccc(F)c(F)c1F)N1CCN(c2ncnc3sccc23)CC1	11	27	-8	40*	21	-2	32
CCCn1c(NC(=O)c2ccc(Cl)c(S(=O)(=O)N3CCCC3)c2)nc2ccccc21	-33	-1	-9	44*	21	-8	15
COc1ccccc1CNc1nc(NCc2ccccc2OC)c2sccc2n1	-4	2	2	53*	16	4	26
Oc1ccc(-c2n[nH]c(C(F)(F)F)c2-c2ccccc2)c(O)c1	11	23	24	65*	25	0	48*
Cc1ccccc1N=Nc1c(N)[nH]n(-c2ccccc2)c1=O	.	.	.	-50	-59	.	.
Nc1ccc(-c2ncc(-c3ccccc3)o2)cc1	21	34	15	79*	80*	72*	62*
Cc1ccc(-c2csc3ncnc(N4CCN(Cc5ccccc5)CC4)c23)cc1	5	-17	10	-7	18	.	.
